In test [1] the target is Progesterone receptor (Homo sapiens) (UniProt P06401). The test is described as follows: qHTS assay to identify small molecule agonists of the progesterone receptor (PR) signaling pathway (AID 1346784; calls by dose curve; further: nearly all actives have a fitted effect of over 30% in size). Summed up:
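HEK 293T PR-UAS-bla reporter cells, 2% charcoal-stripped FBS; 6 hr settle at 37C/5% CO2, compound (DMSO) 16 hr, LiveBLAzer B/G FRET substrate 2 hr RT, fluorescence intensity read.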
(In general: In qHTS, concentration-response curves come from the screen itself.)

For test [2] the target is unchanged. The test is described as follows: qHTS assay to identify small molecule antagonists of the progesterone receptor (PR) signaling pathway (AID 1346795; active means well fitted inhibition curve with a large enough effect in the signal ratio in the repeat runs, not every such curve was filed as active; the % refers to the signal ratio). Summed up: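 Beta-lactamase reporter, HEK293T PR-UAS-bla line; 2% charcoal-stripped FBS; 6 hr pre-incubation, 37C/5% CO2. Compound + R5020 1 nM final, 16 hr. LiveBLAzer B/G FRET substrate, 2 hr RT; fluorescence intensity read.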

Test [3] is described as follows: qHTS assay to identify small molecule antagonists of the progesterone receptor (PR) signaling pathway - cell viability counter screen (AID 1346798). Further: series mostly up to about 92 µM; nearly all actives have a fitted effect of over 50% in size. Summed up:
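Luminescence readout (CellTiter-Glo, 30 min, RT) of viability in PR-UAS-bla HEK293T cells exposed to compound and R5020 agonist for 16 hr at 37C, 5% CO2; run in the same wells as the beta-lactamase reporter read.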

Test [4] is described as follows: qHTS assay to identify small molecule antagonists of the TGF-beta/Smad signaling pathway - cell viability counter screen (AID 1346824). Further: nearly all actives have a fitted effect of over 50% in size. Summed up: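 SBE-bla HEK 293T cells were plated overnight at 37 C, then given compounds in DMSO plus TGF-beta1 (added as 0.25 ng/mL solution) for 5 hr. After the bla read, CellTiter-Glo was added to the same wells and luminescence read after 30 min at room temperature.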

Test [5] can be described thus: qHTS assay to identify small molecule agonists of the TGF-beta/Smad signaling pathway - cell viability counter screen (AID 1346829). Further: top concentration of the series differs between compounds; nearly all actives have a fitted effect of over 45% in size. Summed up:
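Here the cytotoxicity of library compounds is measured in SBE-bla HEK 293T cells treated for 5 hr, using CellTiter-Glo added to wells already read for the beta-lactamase reporter.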

Test [6] can be described thus: qHTS assay to identify small molecule agonists of the TGF-beta/Smad signaling pathway (AID 1346859; active means well fitted activation curve with a large enough effect in the signal ratio in the repeat runs, not every such curve was filed as active; the % refers to the signal ratio; further: series mostly up to about 77 µM). Summed up: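 Read-out: fluorescence at 460 and 530 nm (405 nm excitation) after a 2 hr room-temperature incubation with beta-lactamase FRET substrate. SBE-bla HEK 293T cells had been treated with test compounds for 5 hr at 37 C.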
For test [7], the target named is Thyrotropin-releasing hormone receptor (Homo sapiens) (UniProt P34981). Kind of test: qHTS assay to identify small molecule antagonists of the thyrotropin-releasing hormone receptor (TRHR) signaling pathway (AID 1346877; active means well fitted inhibition curve with a large enough effect in the repeat runs, not every such curve was filed as active; further: series mostly up to about 51 µM). Summed up: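 Overnight-plated (18 h, 37 °C) HEK293 cells expressing TRHR were dye-loaded 2 h, treated with compound, then stimulated with TRH at 1 nM final. Fluorescence intensity was captured every second for 3 min.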
Chain of Thyrotropin-releasing hormone receptor (Homo sapiens) (P34981 whole entry, looked up): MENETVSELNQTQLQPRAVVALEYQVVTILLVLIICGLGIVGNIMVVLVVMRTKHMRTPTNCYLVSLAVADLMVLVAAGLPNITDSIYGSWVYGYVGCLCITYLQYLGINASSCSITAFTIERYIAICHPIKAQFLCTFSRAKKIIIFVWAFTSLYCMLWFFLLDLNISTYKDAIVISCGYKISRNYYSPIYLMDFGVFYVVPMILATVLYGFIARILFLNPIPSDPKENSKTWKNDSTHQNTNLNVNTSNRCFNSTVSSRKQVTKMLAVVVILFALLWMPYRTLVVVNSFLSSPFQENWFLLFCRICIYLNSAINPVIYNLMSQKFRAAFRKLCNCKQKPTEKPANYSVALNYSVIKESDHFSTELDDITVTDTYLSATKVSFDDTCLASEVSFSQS

The target is the same in test [8]. The test is described as follows: qHTS assay to identify small molecule agonists of the thyrotropin-releasing hormone receptor (TRHR) signaling pathway (AID 1346891; calls by dose curve;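 further: HEK293 cells expressing TRHR with calcium dye readout; series mostly up to about 58 µM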). Summed up:
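HEK293/TRHR cells, 1500 per well, 18 h 37 °C; Ca dye 2 h 37 °C; pin-tool compound addition (agonist mode); kinetic fluorescence 3 min, 1 s reads; 15 concentrations, triplicate.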

Test [9] is described as follows: Human pregnane X receptor (PXR) small molecule agonists, qHTS cell viability counter screen (AID 1346977). Further: nearly all actives have a fitted effect of over 50% in size. Summed up: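 Fluorescence read-out (CellTiter-Fluor) of viability in PXR-Luc HepG2 cells, multiplexed with the luciferase agonist read. Compounds in DMSO added after 5hr plating; 24hr total exposure at 37C, 5% CO2.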
The nature of test [10]: Caspase-3/7 induction in HepG2 cells by small molecules, qHTS assay (AID 1346978). Further: nearly all actives have a fitted effect of over 15% in size. Summed up:
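Wild-type HepG2 cells (2,000/well) were settled 5 h at 37 C, 5% CO2, then exposed to compounds in DMSO for 17 h. Caspase-3/7 activity was read by luminescence 30 min after adding Caspase-Glo 3/7 reagent at room temperature.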

Test [11] is described as follows: Caspase-3/7 induction in CHO-K1 cells by small molecules, qHTS cell viability counter screen (AID 1346979). Further: nearly all actives have a fitted effect of over 35% in size. Summed up: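 CHO-K1 wt, 1,500 cells/well; 5hr pre-incubation 37C/5% CO2; compound pin transfer (DMSO); 16hr exposure; CellTiter-Fluor added, 1hr, fluorescence read.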
The nature of test [12]: Caspase-3/7 induction in CHO-K1 cells by small molecules, qHTS assay (AID 1346980). Further: nearly all actives have a fitted effect of over 15% in size. Summed up:
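Wild-type cells were seeded at 1,500 per well and settled 5 hr at 37 C, 5% CO2, then exposed to DMSO-dissolved compounds for 17 hr. Caspase-Glo 3/7 reagent was added, and luminescence was read after 30min at room temperature.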

Test [13] concerns the target Nuclear receptor subfamily 1 group I member 2 (Homo sapiens) (UniProt O75469). The test is described as follows: Human pregnane X receptor (PXR) small molecule agonists, qHTS assay (AID 1346982). Further: nearly all actives have a fitted effect of over 35% in size. Further: potency means the concentration at half of the fitted maximal effect. Summed up:
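Stable HepG2 line reporting PXR-mediated CYP3A4 expression via luciferase. Treatment: 24 hr with compounds in DMSO at 37 C. Detection: ONE-Glo luminescence.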

The target in test [14] is Acetylcholinesterase (Homo sapiens) (UniProt P22303). Kind of test: Acetylcholinesterase (AChE) small molecule antagonists: colormetric cell-based qHTS assay (AID 1347395; calls by dose curve; further: nearly all actives have a fitted effect of over 30% in size). Summed up: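 SH-SY5Y cells; cpd 30 min 37 C; + DTNB/acetylthiocholine, 90 min 37 C; colorimetric thiocholine read; qHTS.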
Chain of Acetylcholinesterase (Homo sapiens) (P22303 whole entry, looked up): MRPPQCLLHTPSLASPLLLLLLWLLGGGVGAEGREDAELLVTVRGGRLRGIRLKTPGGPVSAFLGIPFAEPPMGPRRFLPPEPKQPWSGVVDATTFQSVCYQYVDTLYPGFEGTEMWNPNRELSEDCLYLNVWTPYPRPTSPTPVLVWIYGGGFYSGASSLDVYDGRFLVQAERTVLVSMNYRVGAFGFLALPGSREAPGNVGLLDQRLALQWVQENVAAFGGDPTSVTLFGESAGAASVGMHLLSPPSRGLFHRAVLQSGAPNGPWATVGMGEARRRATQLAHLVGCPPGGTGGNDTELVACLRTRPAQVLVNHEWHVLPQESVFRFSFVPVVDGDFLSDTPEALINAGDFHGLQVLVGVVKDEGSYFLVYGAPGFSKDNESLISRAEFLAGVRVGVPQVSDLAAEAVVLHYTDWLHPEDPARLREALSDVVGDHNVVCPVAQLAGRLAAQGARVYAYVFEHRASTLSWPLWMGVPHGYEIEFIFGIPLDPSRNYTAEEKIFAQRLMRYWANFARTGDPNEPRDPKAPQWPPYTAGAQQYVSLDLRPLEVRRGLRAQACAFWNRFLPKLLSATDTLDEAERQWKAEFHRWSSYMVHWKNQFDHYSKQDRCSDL
The target is the same in test [15]. Kind of test: Acetylcholinesterase (AChE) small molecule antagonists: enzyme-based qHTS assay (AID 1347397; calls by dose curve; further: nearly all actives have a fitted effect of over 55% in size). To be noted: Potency: AChE enzyme activity inhibition. Summed up:
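Tox21 library chemicals are tested in qHTS format against recombinant human AChE. The enzyme, dispensed at 50 mU/mL, sits with compound for 30 min at room temperature. A DTNB–acetylthiocholine cocktail follows, and colour is read after 10 min.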

Test [16] in a line: Caspase-3/7 induction in HepG2 cells by small molecules, qHTS cell viability counter screen (AID 1346981). Further: series mostly up to about 92 µM; nearly all actives have a fitted effect of over 30% in size. Summed up: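 Treatment of HepG2 cells with DMSO-delivered compounds ran 16 hr at 37 C following a 5-hr pre-incubation of 2,000 cells/well. CellTiter-Fluor fluorescence, read after 1 hr, served as the viability measure in a qHTS format.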
For test [17], the target named is Nuclear receptor subfamily 1 group I member 2 (Rattus norvegicus) (UniProt Q9R1A7). Kind of test: Rat pregnane X receptor (rPXR) activation by small molecules, qHTS assay (AID 1346983). Further: nearly all actives have a fitted effect of over 20% in size. Further: potency means the concentration at half of the fitted maximal effect. To be noted: rPXR luciferase reporter cells, One-Glo luminescence, 24 h; max activation: stronger effect = higher value. Summed up: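 Cell-based rPXR luciferase reporter assay, 2,000 cells per well, rested 5hr at 37 C before compound addition in DMSO, then 24 hr at 37 C. One-Glo reagent was added and luminescence read after 30 min at room temperature.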
Chain of Nuclear receptor subfamily 1 group I member 2 (Rattus norvegicus) (Q9R1A7 whole entry, looked up): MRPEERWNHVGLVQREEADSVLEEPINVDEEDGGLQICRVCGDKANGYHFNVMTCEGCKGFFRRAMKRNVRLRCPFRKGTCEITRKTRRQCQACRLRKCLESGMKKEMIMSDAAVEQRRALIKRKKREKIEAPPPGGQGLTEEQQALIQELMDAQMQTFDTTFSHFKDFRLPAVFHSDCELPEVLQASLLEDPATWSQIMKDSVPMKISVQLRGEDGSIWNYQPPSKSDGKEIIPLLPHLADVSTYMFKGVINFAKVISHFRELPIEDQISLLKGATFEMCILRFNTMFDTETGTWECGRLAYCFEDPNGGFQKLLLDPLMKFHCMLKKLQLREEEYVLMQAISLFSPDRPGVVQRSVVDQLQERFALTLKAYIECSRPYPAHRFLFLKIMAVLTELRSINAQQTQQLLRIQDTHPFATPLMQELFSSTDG

The target in test [18] is Nuclear receptor subfamily 1 group I member 2 (Homo sapiens) (UniProt O75469). Kind of test: CYP3A4 induction through human pregnane X receptor (PXR) by small molecules, qHTS assay (AID 1346984). Further: nearly all actives have a fitted effect of over 40% in size. Summed up: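 After 24 h at 37C with compound, DPX-2 cells (HepG2, co-transfected PXR response element and CYP3A4 promoter-luciferase) got 3uM final P450-Glo Luciferin-IPA for 3 h; One-Glo luminescence followed.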
Chain of Nuclear receptor subfamily 1 group I member 2 (Homo sapiens) (O75469 whole entry, looked up): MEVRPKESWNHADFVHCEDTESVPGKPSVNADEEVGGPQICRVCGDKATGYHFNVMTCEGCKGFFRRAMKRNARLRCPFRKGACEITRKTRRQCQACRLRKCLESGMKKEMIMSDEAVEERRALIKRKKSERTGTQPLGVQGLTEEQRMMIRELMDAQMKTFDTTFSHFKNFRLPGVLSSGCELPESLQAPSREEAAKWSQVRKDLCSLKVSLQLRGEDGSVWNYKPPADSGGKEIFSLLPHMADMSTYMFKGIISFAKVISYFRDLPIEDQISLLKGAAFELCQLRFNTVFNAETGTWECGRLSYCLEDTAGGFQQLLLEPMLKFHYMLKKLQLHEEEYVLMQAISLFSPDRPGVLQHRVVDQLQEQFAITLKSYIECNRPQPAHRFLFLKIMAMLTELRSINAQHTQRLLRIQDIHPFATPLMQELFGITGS

The target is the same in test [19]. Kind of test: Human pregnane X receptor (PXR) activation by small molecules, qHTS assay (AID 1346985). Further: nearly all actives have a fitted effect of over 40% in size. Summed up: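 DPX-2 cells (HepG2 co-transfected with a PXR response element and a CYP3A4-promoter luciferase construct) were seeded at 2,000 per well, rested 5 hr at 37C, then exposed to DMSO-dissolved compounds for 24 hr. Activation was read as luciferase luminescence.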

The nature of test [20]: qHTS assay to identify small molecule agonists of the progesterone receptor (PR) signaling pathway - cell viability counter screen (AID 1346799; calls by dose curve; further: nearly all actives have a fitted effect of over 45% in size). Summed up:
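HEK293T PR-UAS-bla, 3,000 cells/well, 2% charcoal-stripped FBS; 6 h settle, compound 16 h at 37C/5% CO2; LiveBLAzer 2 h RT, then CellTiter-Glo 30 min RT, luminescence read.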

Unmarked numbers belong to inactive results. Inconclusive results are not listed. Activity calls are given as the source filed them. Unless noted, the call rests on the fitted dose curve; in most records, active means well fitted curve in the direction sought with a large enough effect in the repeat runs; inconclusive means weak or mixed curves; inactive means no such curve, though single readings can be large; an effect the other way counts as inactive or inconclusive.
On the % scale 0 is the no-effect control and ±100 the full control effect.

Chain of Progesterone receptor (Homo sapiens) (P06401 whole entry, looked up): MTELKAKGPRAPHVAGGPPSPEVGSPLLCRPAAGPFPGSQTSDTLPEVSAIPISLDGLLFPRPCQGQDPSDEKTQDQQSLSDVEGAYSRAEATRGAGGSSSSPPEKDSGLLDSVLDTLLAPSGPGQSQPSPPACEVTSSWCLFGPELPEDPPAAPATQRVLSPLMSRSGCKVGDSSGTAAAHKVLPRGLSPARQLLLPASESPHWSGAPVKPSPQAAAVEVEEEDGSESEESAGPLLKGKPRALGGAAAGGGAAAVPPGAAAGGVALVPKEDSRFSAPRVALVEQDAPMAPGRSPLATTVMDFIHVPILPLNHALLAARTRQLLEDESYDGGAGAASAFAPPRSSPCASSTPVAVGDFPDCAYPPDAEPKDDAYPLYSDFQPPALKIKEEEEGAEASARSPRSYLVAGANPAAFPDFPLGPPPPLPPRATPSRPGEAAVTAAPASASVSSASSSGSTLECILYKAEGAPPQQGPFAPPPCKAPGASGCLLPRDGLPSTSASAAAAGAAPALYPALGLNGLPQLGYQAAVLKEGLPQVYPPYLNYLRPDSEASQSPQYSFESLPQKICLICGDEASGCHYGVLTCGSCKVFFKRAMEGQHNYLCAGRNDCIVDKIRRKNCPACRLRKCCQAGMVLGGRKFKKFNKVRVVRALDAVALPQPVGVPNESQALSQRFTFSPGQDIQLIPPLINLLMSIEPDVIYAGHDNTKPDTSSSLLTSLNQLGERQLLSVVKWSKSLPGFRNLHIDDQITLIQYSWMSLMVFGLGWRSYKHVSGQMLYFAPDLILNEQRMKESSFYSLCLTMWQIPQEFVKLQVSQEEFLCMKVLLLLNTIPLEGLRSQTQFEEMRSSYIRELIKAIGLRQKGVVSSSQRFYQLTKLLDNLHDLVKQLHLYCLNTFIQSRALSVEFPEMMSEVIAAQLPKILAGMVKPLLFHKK

Consider `CC(=O)CCc1ccc2c(c1)OCO2`, for which the Potency result in test [1], in [2], in test [3], in [4], in [9] and in test [10] was “inactive” throughout. For the same compound, the Potency entry in [11], in [12], in test [13], in test [14] and in test [15] was “inactive” throughout. Also, the result in [5], in [6], in test [7] and in [8] was inactive.
Take `CCCCCCI`: the Potency entry in test [1], in test [2], in [3], in test [4], in [9] and in [10] was “inactive” throughout. Further, the Potency result in test [11], in [12], in test [13], in test [14] and in test [15] was “inactive” in each case. The outcome in test [5] and in test [6] was inactive.
On to `C=C(C)[C@@H]1CC=C(C=O)CC1`, for which the Potency entry in [1], in test [2], in [3], in [4], in [9] and in [10] was “inactive” in each case. In addition, the Potency result in test [12], in [16] and in test [15] was “inactive” throughout. In addition, the outcome in test [5] and in test [6] was inactive.
For the compound `CCC1(c2ccccc2)C(=O)NC(=O)NC1=O`, the Potency result in test [1], in test [2], in [3], in [9], in test [10] and in test [11] was “inactive” each time. Further, the Potency entry in test [12], in [13], in test [18], in test [19] and in [14] was “inactive” in each case. For the same compound, the compound was called inactive in [6], in test [7] and in test [8]. In addition, the max activation in test [17] was -0.894%.
Consider `CN1C[C@@H](NS(=O)(=O)N(C)C)C[C@@H]2c3cccc4c3c(cn4C)C[C@H]21`, for which the Potency entry in test [1], in test [2], in [3], in test [9], in [10] and in test [11] was “inactive” in each case. Besides, the Potency result in test [12], in test [16], in [14] and in test [15] was “inactive” throughout. Moreover, the outcome in test [5], in [6], in test [7] and in test [8] was inactive. Moreover, the results for the Potency in test [13] and in [17] were 23.7 µM (active) and 10 µM (active), respectively.
For the compound `COC(=O)c1ccccc1S(=O)(=O)NC(=O)Nc1nc(C)cc(C)n1`, the Potency result in test [1], in test [2], in test [3], in test [9], in [10] and in [11] was “inactive” throughout. The Potency result in [12], in test [16], in [13] and in [15] was “inactive” throughout. Moreover, the call in test [5], in test [6], in test [7] and in test [8] was inactive.
For the compound `C[N+](C)=CCl`, the Potency result in test [1], in [2], in test [20], in test [4], in [9] and in test [10] was “inactive” in each case. The Potency entry in [11], in test [12], in [16], in [13] and in test [14] was “inactive” each time. Further, the compound was classed as inactive in test [5], in [6], in test [7] and in [8].
For the compound `CC(C)NCC(O)c1ccc(N)c(C#N)c1` (stereo not given), the Potency result in [1], in [2], in [20], in [4], in test [9] and in test [10] was “inactive” throughout. Further, the Potency entry in test [11], in test [12], in test [16], in [14] and in test [15] was “inactive” in each case. In addition, the call in test [5] and in [6] was inactive.
Turning to `CN1CCC(O)(c2ccc(F)cc2)C(C(=O)c2ccc(F)cc2)C1` (stereo not given), the Potency result in [1], in test [2], in test [3], in test [4], in test [10] and in test [11] was “inactive” each time. Further, the Potency entry in test [12], in test [16], in test [18], in test [19], in [14] and in test [15] was “inactive” throughout. The compound was called inactive in test [5], in test [6], in test [7] and in [8]. Also, the Potency in test [13] is 13.3 µM (active). In addition, the max activation in test [17] was -0.751%.
